This is a sample that favours compounds with a hit; in the whole collection about 5.8% have one here.
Gal4-VP16 FLuc – inhibits Gal4-VP16 luciferase reporter, ROR gamma counter-screen. Drosophila S2 Gal4-VP16 UAS-luciferase, luminescence, 20 h. Potency, µM (doses to about 53.6 µM), for the others: top-dose activity, negative = inhibition, most hits filed as inhibitors. hit rate 3.5% among 310,000. AID 2546;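 note: Gal4-VP16 expression switched on by copper sulfate through the metallothionein promoter; potency is the fitted concentration of half-maximal effect; % is set by controls: 0 for no effect and ±100 for the full control effect; nearly all actives have a fitted effect of over 50% in size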
RORg inh – ROR gamma (mouse) transcription inhibition. P51450. Drosophila S2 Gal4-RORgamma UAS-luciferase reporter, 20 h. Potency, µM (highest dose often 53.6 µM), without a hit: at the highest dose activity change, negative = inhibition, hits mostly inhibitors. hit rate 5.4% among 310,000; note: potency is the fitted concentration of half-maximal effect; % is set by controls: 0 for no effect and ±100 for the full control effect; nearly all actives have a fitted effect of over 60% in size
Target sequence (P51450 whole entry, looked up, the tested form may be a part): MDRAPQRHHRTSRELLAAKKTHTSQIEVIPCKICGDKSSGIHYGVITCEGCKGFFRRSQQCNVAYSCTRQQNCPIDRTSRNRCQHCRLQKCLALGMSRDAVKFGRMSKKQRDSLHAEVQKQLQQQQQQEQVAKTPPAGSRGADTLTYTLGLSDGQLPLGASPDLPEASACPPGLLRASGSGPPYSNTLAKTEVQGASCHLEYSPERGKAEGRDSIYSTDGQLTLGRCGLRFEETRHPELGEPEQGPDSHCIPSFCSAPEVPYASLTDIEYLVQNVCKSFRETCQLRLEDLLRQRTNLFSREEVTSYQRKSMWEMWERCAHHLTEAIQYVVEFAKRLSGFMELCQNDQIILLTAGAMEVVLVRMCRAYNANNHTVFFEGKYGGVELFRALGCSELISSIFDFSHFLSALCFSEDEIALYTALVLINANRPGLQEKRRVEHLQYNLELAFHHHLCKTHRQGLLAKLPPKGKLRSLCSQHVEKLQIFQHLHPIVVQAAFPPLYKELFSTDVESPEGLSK
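Schneider cells (Drosophila), stable Gal4 DBD–ROR gamma + UAS-luc; 1 hr cmpd preincubation; Cu2+ induction 700 uM final; 20 hr ambient; luminescence.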
TRPV1 potentiator – human TRPV1 potentiation; TRPV1-expressing cells, Fluo-8 calcium influx, capsaicin EC20 potentiation; hit rate 0.02% among 320,000; Q8NER1; potentiation, % at 8.33 µM; in the data active = potentiation above about 80%; inconclusive = between about 30% and that limit; note: 0% is about no effect
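Fluo-8 calcium influx in TRPV1-expressing cells, kinetic read (ex 480/em 520 nm). Compound added and read 3 min for agonist activity, followed by capsaicin at EC20 final and 2 min further read for enhancement.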
uPA surface inh – blocks generation of uPA at the cell surface; cell surface uPA generation assay, qHTS; Potency, µM (top dose mostly 38.3 µM), without a hit: at the highest dose activity change, negative = inhibition, hits mostly inhibitors; hit rate 0.31% among 330,000; active = well fitted inhibition curve with a large enough effect; inconclusive = small, poorly fitted or top-dose-only effect; inactive = no such curve, though single readings can be large or run the other way; tested in mouse RAW 264.7 cells; note: potency is the fitted concentration of half-maximal effect; % is set by controls: 0 for no effect and ±100 for the full control effect; nearly all actives have a fitted effect of over 55% in size
TRPV1 agonist – human TRPV1 agonism; hit rate 0.19% among 320,000; TRPV1-expressing cells, Fluo-8 calcium influx, agonist mode; AID 540275; activation, % at 8.33 µM; in the data active = activation above about 80%; inconclusive = between about 30% and that limit; note: 0% is about no effect
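Cells expressing TRPV1 were dye-loaded with Fluo-8 and read kinetically: 10 s baseline, 3 min after compound (agonist portion), then 2 min after EC20 capsaicin (allosteric enhancer portion). Calcium-bound dye fluorescence at 480/520 nm.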
* hit, by the source's call; u = inconclusive; x = no result shown; ! = not active in a repeat; [ ] = remark or other dose. Unless noted, calls come from the whole dose curve; as a rule, active = well fitted curve in the direction sought with a large enough effect; inconclusive = small, poorly fitted or top-dose-only effect, or another doubt; inactive = no such curve, though single readings can be large; an effect the other way counts as inactive or inconclusive.

SMILES | Gal4-VP16 FLuc | RORg inh | TRPV1 potentiator | uPA surface inh | TRPV1 agonist
COc1ccc(-n2c(=O)c(-c3cccs3)nc3cnc(N(C)C)nc32)cc1 | 5% | -9% | x | x | x
CCOc1cc(/C=N/Nc2nc(=O)[nH]nc2C)ccc1O | -30% | 8.9µM* | 23 | 4% | -2
COc1ccc(NC(=O)c2cc3ccccc3o2)cc1OC | x | x | -25 | -4% | 22
COC(=O)c1ccc2nc(Nc3nc4ccc(F)cc4s3)sc2c1 | 3.5µM* | 0.14µM* | 5 | 1% | -2
Cc1ccc(CNC(=O)CCc2c(C)nc3c(c(C)nn3-c3ccc(C)cc3)c2C)cc1 | -2% | -27% | 2 | u | u
Cc1ccc(-n2cc(-c3ccc([N+](=O)[O-])cc3)[nH]c2=S)c(C)c1 | 6.3µM* | 1.3µM* | 5 | -3% | -1
COC(=O)c1c(NC(=S)NN2CCN(C)CC2)sc2c1CCC(C)C2 (stereo not drawn) | 5µM* | 2µM* | -3 | 11% | 4
COc1ccc(N(C(=O)CCl)C(C(=O)NCCc2ccccc2)c2cccs2)cc1 (stereo not drawn) | u | 11µM* | -7 | -11% | 21
CC(=O)c1ccc(OCc2ccc(C(=O)c3ccccc3)cc2)cc1 | u | u | u | -9% | 0
CCn1cc(CNC(=O)c2ccc3nc(Cc4ccc(OC)cc4)oc3c2)cn1 | u | 0% | -17 | -7% | 21
Nc1nonc1-n1nnc(C(=O)N/N=C/c2ccoc2)c1CSc1ccc(Cl)cc1 | 13µM* | 7.1µM* | -17 | -8% | u
Fc1ccc(NC(=S)NCCc2ccccc2)c(F)c1F | -6% | -5% | 26 | -13% | 3
CCOC(=O)C1CCN(S(=O)(=O)c2c(Cl)ccc3nonc23)CC1 | 2.8µM* | 2.2µM* | -2 | x | -5
CCOc1ccc(CNC(=S)Nc2ccccc2)cc1Cl | 5.6µM* | 5.6µM* | -6 | 4% | u
CCOc1ccc(C(=O)Nc2ccc(NC(=O)c3cccs3)cc2)cc1[N+](=O)[O-] | u | 14µM* | -19 | 4% | 1
N#C/C(=C/c1ccc(O)c(O)c1)c1nc2ccccc2[nH]1 | 0% | u | 13 | u | 28
CCOCC(=O)Nc1nc2ccc(OCC)cc2s1 | u | u | -1 | -7% | u
O=C(Nc1nnc(-c2ccc(Cl)cc2)o1)Nc1ccccc1Cl | -4% | -5% | 17 | -1% | 2
Cc1cc(C)nc(SSc2nc(C)cc(C)n2)n1 | 6.3µM* | 5.6µM* | -11 | 3% | 4
CCC(c1nnc(SCC(=O)Nc2nnc(-c3ccccc3)o2)n1Cc1ccccc1)N(C)C (stereo not drawn) | u | 8.9µM* | -7 | -6% | 0
O=C(CCc1ccccc1)NC(=S)Nc1cccc(C(=O)O)c1 | -20% | -33% | 12 | 0% | 1
S=C(NCCNCc1ccccc1)NC1CCCCC1 | u | 4µM* | -4 | x | 18
COc1ccc(Cl)cc1NC(=O)CN(C)CC(=O)Nc1cc(OC)c(OC)c(OC)c1 | -2% | 19% | -10 | 3.5µM* | 29
CC(=O)N(C1=C(Cl)C(=O)c2ccccc2C1=O)C1CCCCC1 | 11µM* | 10µM* | 4 | -13% | 10
COc1ccc(-n2c(Cc3cccn3C)nnc2SCC(=O)Nc2ccc(C)c(Cl)c2)cc1 | 11µM* | u | 22 | 16% | -4
SMILES | Gal4-VP16 FLuc | RORg inh | TRPV1 potentiator | uPA surface inh | TRPV1 agonist
CN(C)c1ccc(/C=C2/SC(=O)N(CCN=C3NS(=O)(=O)c4ccccc43)C2=O)cc1 | 5% | 13% | -6 | -7% | 9
CCCc1c(OCCCCc2nn[nH]n2)ccc(C(C)=O)c1O | 13µM*! | u | 6 | 8% | 1
CC(C)(C)c1ccc(OCc2ccc(C(=O)N/N=C3\CC4CC=CC34)cc2)cc1 (stereo not drawn) | 4.5µM* | 7.9µM* | -13 | -7% | 13
COc1cccc(C(=O)Nc2ccc3c(c2)OCO3)c1OC | -2% | u | -15 | -2% | -3
COCCN(Cc1nc(-c2ccc(-c3ccccc3)cc2)oc1C)C(C)C | u | 11µM* | -1 | u | -1
S=c1nc2c(n[nH]1)c1ccccc1n2CCc1ccccc1 | 1.4µM* | 2.2µM* | -1 | -5% | -6
O=C(N/N=C\c1ccccn1)C1COc2cc3ccccc3cc2O1 (stereo not drawn) | u | 4.5µM* | 1 | -1% | 1
COc1cccc(C=Nc2ccccc2C(=O)Nc2nccs2)c1OC | 8% | -15% | -2 | 10% | 4
O=C(Nc1nccs1)c1ccc(-c2ccc(Cl)cc2)o1 | u | 4µM* | -3 | u | 23
S=C(Nc1ccc(Cl)cc1)N1CCN(Cc2ccccc2)CC1 | -28% | 11µM* | -7 | 0% | 8
COc1ccc(OC)c(-n2c(-c3ccccc3)n[nH]c2=S)c1 | u | 10µM* | 5 | 0% | -2
COC(=O)C/C=C/[C@@H](C)[C@H](NC(=O)OCC(Cl)(Cl)Cl)c1ccc2ccccc2c1 | 1% | 12% | x | x | x
COc1cc(C(=O)NCC(=O)N2CCN(S(=O)(=O)c3cc(C)ccc3C)CC2)cc(OC)c1OC | 8% | 23% | -4 | 2.2µM* | 2
Cc1cc(NCCCn2ccnc2)n2ncc(-c3ccccc3)c2n1 | 7.9µM* | 4.5µM* | -3 | -14% | 1
COc1ccc2nc(C)cc(Sc3nc4ccccc4s3)c2c1 | u | 14µM* | -6 | -15% | u
COc1ccc(CNCC(O)COc2cccc3c2OC(C)(C)C3)cc1 (stereo not drawn) | 10µM* | -12% | 13 | -3% | 2
COc1ccccc1-c1nc(N(C)C)c2ccccc2n1 | u | -16% | x | x | x
COc1ccc(Nc2ncnc3c2c(C)c(C)n3CCO)cc1 | -8% | -40% | -8 | -11% | 1
O=C(N/N=C\c1ccccc1)c1sccc1-n1cccc1 | -9% | u | -4 | 5% | 6
COc1ccc(NC(=S)NNC(=O)c2ccccc2OC(F)F)cc1 | -8% | 13µM* | 12 | -30% | 5
C=CCN1C(=O)NC(c2ccccc2)(C(F)(F)F)S/C1=C(\C#N)c1nnc(N2CCOCC2)n1-c1ccccc1 (stereo not drawn) | 13µM* | 5.6µM* | -2 | u | 6
O=C(Nc1ccc(N2CCOCC2)cc1)c1ccc(Cl)c(S(=O)(=O)N2CCCC2)c1 | x | x | -24 | -20% | u
O=S(=O)(/N=S1\CC=CCN1S(=O)(=O)c1ccccc1)c1ccccc1 (stereo not drawn) | x | x | x | -2% | x
O=c1c2ccccc2nc(-c2ccccc2)n1O | x | x | x | 10% | x
Cc1cc(Nc2cccc(Cl)c2Cl)n2ncnc2n1 | u | 13µM* | 7 | -7% | 2
CC1(C)OC(=O)C2(Cc3c(F)cccc3N3CCCC32)C(=O)O1 (stereo not drawn) | x | x | -25 | x | 10
CC(=NCCN1CCN(C(=S)Nc2ccccc2)CC1)C1=C(O)CC(C)(C)CC1=O | -3% | 7% | 12 | -3% | -1
CC(C)(C)c1ccc(C(=O)NC(=O)COC(=O)c2ccco2)cc1 | x | x | 12 | 0% | -4
O=C(O)c1c(-c2ccccc2)c2oc3ccccc3c2[nH]c1=O | u | -32% | 2 | 1% | -2

Screens (PubChem BioAssay)
